The values that follow come from PubChem BioAssay (Tox21).

Records with an inconclusive call do not appear. A number with no mark means an inactive call. Activity calls are given as the source filed them. The call rests on the fitted dose curve; in most records, active means well fitted inhibition curve with a large enough effect in the repeat runs; inconclusive means weak or mixed curves; inactive means no such curve, though single readings can be large or run the other way.
On the % scale 0 is the no-effect control and ±100 the full control effect; potency means the concentration at half of the fitted maximal effect.

Cytochrome P450 2C9 (Homo sapiens), sequence (P11712 whole entry, looked up): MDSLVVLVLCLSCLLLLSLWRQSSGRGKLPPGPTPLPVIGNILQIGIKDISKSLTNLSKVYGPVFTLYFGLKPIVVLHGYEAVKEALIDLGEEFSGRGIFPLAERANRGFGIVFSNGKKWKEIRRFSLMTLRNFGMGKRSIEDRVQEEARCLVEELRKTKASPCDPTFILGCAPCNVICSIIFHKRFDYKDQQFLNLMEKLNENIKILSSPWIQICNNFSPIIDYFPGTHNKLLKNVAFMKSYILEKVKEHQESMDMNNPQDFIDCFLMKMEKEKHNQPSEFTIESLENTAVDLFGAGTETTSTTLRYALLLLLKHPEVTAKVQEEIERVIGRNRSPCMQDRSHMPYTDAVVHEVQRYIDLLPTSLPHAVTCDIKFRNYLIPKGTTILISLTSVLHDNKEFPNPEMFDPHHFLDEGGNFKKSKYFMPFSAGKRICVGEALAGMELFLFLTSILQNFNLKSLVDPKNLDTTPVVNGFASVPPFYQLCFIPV

In the assay the target is Cytochrome P450 2C9 (Homo sapiens) (UniProt P11712). The assay can be described thus: Cytochrome P450 Family 2 Subfamily C Member 9 (CYP2C9) small molecule antagonists: luciferase reporter qHTS assay (AID 1671198). Further: nearly all actives have a fitted effect of over 50% in size. As to conditions: P450-Glo CYP2C9 enzyme assay, luciferin luminescence; series mostly up to 115 µM; activity change, negative = inhibition: at the top concentration. In outline:
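Enzyme-substrate mix preincubated with compound 10 min at room temperature; reaction started with NADPH regeneration solution, 1 h 37C. Luminescent luciferin product read after 20 min detection reagent.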
Background: A reporter such as luciferase makes a cellular process visible.
As for `O=C(NC(O)C(Cl)(Cl)Cl)NC(O)C(Cl)(Cl)Cl` (stereo not drawn), the “activity change, negative = inhibition” value was -9.07% [at 53 µM].
On the same count and under the same terms, to `CCCCS(=O)(=O)Cl` belongs -12.1%; to `O=c1[nH]c2ccccc2o1`, -6.21%; to `CCN(CCO)CCn1c(Cc2ccccc2)nc2c1c(=O)n(C)c(=O)n2C`, -13.9% [at 53 µM].
As for `CCc1cc(OC)c(C[C@H](C)N)cc1OC`, the “activity change, negative = inhibition” value was 1.96%.
Turning to `O=C(O)c1c(Cl)ccc2cc(Cl)cnc12`, the Potency is 79.6 µM (active).
`CC(C)(C)NC[C@H](O)c1ccc(O)cc1Cl`: the “activity change, negative = inhibition” value is -7.34% [at 53 µM].
For the molecule `NC1(c2ccccc2)CCCCC1`, the “activity change, negative = inhibition” value was -0.499%.
For the molecule `NNCc1ccccc1`, the Potency was 45.6 µM (active).
For the molecule `CC1N=C(N)OC1c1ccccc1` (stereo not drawn), the “activity change, negative = inhibition” value is -0.195%.
As to `CCN[C@@H](C)Cc1ccccc1`, the “activity change, negative = inhibition” value was 14%.
In the case of `CC(=O)CN(CC(C)=O)N=O`, the “activity change, negative = inhibition” value is -13.8%.
On the same count and under the same terms, to `ClC1=C(Cl)C2(Cl)C(CBr)CC1(Cl)C2(Cl)Cl` (stereo not drawn) belongs -11.1% [at 53 µM]; to `COc1ccc(C=O)cc1O`, -0.254%.
Still for that read-out and setting: to `C=C1CC[C@@]2(O)[C@H]3Cc4ccc(O)c5c4[C@@]2(CCN3CC2CC2)[C@H]1O5` belongs -3.84% [at 53 µM].
Still for that read-out and setting: to `C(COCC1CO1)OCC1CO1` (stereo not drawn) belongs -4.66%; to `COP(=O)(O)OC`, -10.8%; to `CCNc1nc(NCC)nc(SC)n1`, 10.3%.
Turning to `O=C(O)C(F)(F)C(F)(F)C(F)(F)C(F)(F)C(F)(F)C(F)(F)F`, the Potency is 6.33 µM (active).
As to `BrCC1CO1` (stereo not drawn), the “activity change, negative = inhibition” value is -1.19%.
In the case of `[P]#[In]`, the “activity change, negative = inhibition” value is -3.93%.
The same measure, in the same setting: to `O=C(O)CBr` belongs 0.907%; to `CCCC[N+](=O)[O-]`, -7%.
